Shown are actives, neighbours in structure and some others; about 3% of the full set was active somewhere.
PAFAH1B3 inh: PAFAH1B3 enzyme inhibitors, primary screen, biochemical, fluorescence polarization, human; Platelet-activating factor acetylhydrolase IB subunit alpha1 (Homo sapiens), Q15102; recombinant PAFAH1B3, FP-rhodamine probe; inhibition, % at 3.39 µM; 340,000 tested, 0.28% active; AID 492972, 2010;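 active = inhibition above the screen-wide average of all tested compounds plus 3 SD, cut at about 25% in these data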
PAFAH1B2 FP inh: PAFAH1B2 enzyme inhibitors, primary screen, biochemical, fluorescence polarization, human; Platelet-activating factor acetylhydrolase IB subunit alpha2 (Homo sapiens), P68402; recombinant PAFAH1B2, FP-rhodamine activity probe; inhibition, % at 3.39 µM; 340,000 tested, 1.2% active;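 active = inhibition above the mean of all tested compounds plus 3 SD, cut at about 24% in these data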
ATG4B inh: ATG4B protease inhibitors, primary screen, biochemical, fluorescence, uHTS; inhibition, % at 8.33 µM; ATG4B cleavage of LC3-PLA2, NBD-HPC fluorescence, 1 h; 340,000 tested, 0.51% active; in the data active = inhibition above about 40%
Target sequence (Q9Y4P1 whole entry, looked up): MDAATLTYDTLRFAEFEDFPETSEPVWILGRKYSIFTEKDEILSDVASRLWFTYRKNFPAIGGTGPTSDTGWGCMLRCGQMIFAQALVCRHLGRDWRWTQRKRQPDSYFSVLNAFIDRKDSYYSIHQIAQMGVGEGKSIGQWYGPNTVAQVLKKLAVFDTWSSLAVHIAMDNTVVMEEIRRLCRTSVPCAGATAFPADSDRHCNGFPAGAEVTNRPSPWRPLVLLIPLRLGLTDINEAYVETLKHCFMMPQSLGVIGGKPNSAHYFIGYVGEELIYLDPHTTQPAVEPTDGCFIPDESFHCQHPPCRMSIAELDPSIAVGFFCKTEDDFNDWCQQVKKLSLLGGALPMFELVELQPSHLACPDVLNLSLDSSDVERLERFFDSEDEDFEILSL
pPAFAH inh: pPAFAH enzyme inhibitors, primary screen, biochemical, fluorescence polarization, human; recombinant pPAFAH, FP-rhodamine probe fluorescence polarization; inhibition, % at 3.39 µM; 330,000 tested, 1.5% active; AID 463082, 2010;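 active = inhibition above the mean inhibition across the screen plus 3 SD, cut at about 25% in these data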;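 note: inhibitors block binding of the rhodamine activity-based probe so polarization drops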
PAFAH2 inh: PAFAH2 enzyme inhibitors, primary screen, biochemical, fluorescence polarization, human. AID 492956, 2010. recombinant PAFAH2, FP-rhodamine activity probe. inhibition, % at 3.39 µM. Platelet-activating factor acetylhydrolase 2, cytoplasmic (Homo sapiens), Q99487. 340,000 tested, 0.99% active;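 active = inhibition above the mean over all tested compounds plus 3 SD, cut at about 30% in these data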;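 note: inhibitors block probe labeling of enzyme so polarization drops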
DAGLB inhibitor: DAGLB lipase inhibitors, primary screen, biochemical, fluorescence, HTS; 340,000 tested, 0.059% active; Diacylglycerol lipase-beta (Homo sapiens), Q8NCG7; HEK293T DAGLB membrane lysate, EnzChek fluorogenic substrate; inhibition, % at 5.17 µM; in the data active = inhibition above about 34%
PAFAH2 confirm: PAFAH2 enzyme inhibitors, confirmation, biochemical, fluorescence polarization, human. 2,300 tested, 65% active. AID 493030, 2011. inhibition, % at 3.39 µM. shares compounds with PAFAH2 inh. recombinant PAFAH2, FP-rhodamine activity probe;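 active = mean inhibition over three repeats above a set limit taken from the earlier primary screen, cut at about 30% in these data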;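 note: inhibitor blocks binding of rhodamine activity probe so polarization falls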
A number is an active result.

How did CCCCCCN1C[C@H](n2cc(COC(=O)c3ccccc3)nn2)[C@@H](O)C[C@@H]1c1ccc(C)cc1 do in these assays?
DAGLB inhibitor: inactive

How did Nc1ccc(C(=O)OCC(=O)Nc2cc([N+](=O)[O-])ccc2F)cc1 do in these assays?
PAFAH1B3 inh: inactive; PAFAH1B2 FP inh: inactive; ATG4B inh: inactive; pPAFAH inh: inactive; PAFAH2 inh: 82.9; DAGLB inhibitor: inactive; PAFAH2 confirm: 82.2

What do the screens show for `COc1ccc(CCN(C)C(=O)C2CCN(Cc3cccc(OC)c3OC)CC2)cc1OC`?
PAFAH1B3 inh: inactive; PAFAH1B2 FP inh: inactive; ATG4B inh: inactive; pPAFAH inh: inactive; PAFAH2 inh: inactive; DAGLB inhibitor: inactive

What do the screens show for `COc1ccc(O)c(C(=O)c2cnn(C(=O)c3cc(C)oc3C)c2)c1`?
PAFAH1B3 inh: inactive; PAFAH1B2 FP inh: inactive; ATG4B inh: inactive; pPAFAH inh: inactive; PAFAH2 inh: 41.0; DAGLB inhibitor: inactive; PAFAH2 confirm: inactive

Results for CC1=C(CC(=O)O)c2cc(F)ccc2/C1=C\c1ccc(S(C)=O)cc1 (stereo not drawn) ?
PAFAH1B3 inh: inactive; PAFAH1B2 FP inh: inactive; ATG4B inh: inactive; pPAFAH inh: inactive; PAFAH2 inh: inactive; DAGLB inhibitor: inactive

How did Cc1ccc(C(=O)OCC(=O)NC(C)C)cc1S(=O)(=O)N1CCOCC1 do in these assays?
PAFAH1B3 inh: inactive; PAFAH1B2 FP inh: inactive; ATG4B inh: inactive; pPAFAH inh: inactive; PAFAH2 inh: 32.4; DAGLB inhibitor: inactive; PAFAH2 confirm: inactive

How did Nc1ncnc(N)c1N=Nc1ccccc1 do in these assays?
PAFAH1B3 inh: inactive; PAFAH1B2 FP inh: inactive; ATG4B inh: inactive; PAFAH2 inh: inactive; DAGLB inhibitor: inactive

Results for O=C(COc1ccccc1[N+](=O)[O-])N1CCN(S(=O)(=O)c2ccccc2)CC1 ?
PAFAH1B3 inh: inactive; PAFAH1B2 FP inh: inactive; ATG4B inh: inactive; pPAFAH inh: inactive; PAFAH2 inh: inactive; DAGLB inhibitor: inactive

How did COc1ccc(C(=O)OCC(=O)NC(C)CCc2ccccc2)cc1OC (stereo not drawn) do in these assays?
PAFAH1B3 inh: inactive; PAFAH1B2 FP inh: inactive; ATG4B inh: inactive; pPAFAH inh: inactive; PAFAH2 inh: 74; DAGLB inhibitor: inactive; PAFAH2 confirm: 71

What do the screens show for `CC(C)CCNC(=O)COC(=O)c1cc(Br)c(Br)s1`?
PAFAH1B3 inh: inactive; PAFAH1B2 FP inh: inactive; ATG4B inh: inactive; pPAFAH inh: inactive; PAFAH2 inh: 31.6; DAGLB inhibitor: inactive; PAFAH2 confirm: inactive

Results for C=CCN(c1cccc(C(F)(F)F)c1)S(=O)(=O)c1cccc(C(=O)OCC(=O)NCCC)c1 ?
PAFAH1B3 inh: inactive; PAFAH1B2 FP inh: inactive; ATG4B inh: inactive; pPAFAH inh: inactive; PAFAH2 inh: inactive; DAGLB inhibitor: inactive

How did COc1ccc(CCNC(=O)Nc2ccccc2[N+](=O)[O-])cc1 do in these assays?
ATG4B inh: inactive; pPAFAH inh: inactive

Results for COc1ccc(C(=O)OCCN=C2NS(=O)(=O)c3ccccc32)cc1OC ?
PAFAH1B3 inh: inactive; PAFAH1B2 FP inh: inactive; ATG4B inh: inactive; pPAFAH inh: inactive; PAFAH2 inh: 42.6; DAGLB inhibitor: inactive; PAFAH2 confirm: inactive

What do the screens show for `O=C(COC(=O)/C=C/c1cccc(F)c1)NC1CCCCCC1`?
PAFAH1B3 inh: inactive; PAFAH1B2 FP inh: inactive; ATG4B inh: inactive; pPAFAH inh: inactive; PAFAH2 inh: 81.8; DAGLB inhibitor: inactive; PAFAH2 confirm: 80.0

Results for Cc1nn(-c2ccccc2)c(N)c1C(O)(C(F)(F)F)C(F)(F)F ?
PAFAH1B3 inh: inactive; PAFAH1B2 FP inh: inactive; ATG4B inh: inactive; pPAFAH inh: inactive; PAFAH2 inh: inactive; DAGLB inhibitor: inactive

What do the screens show for `COc1cc(NC(=O)CCc2nnc3ccc(N4CCCCC4)nn23)cc(OC)c1OC`?
PAFAH1B3 inh: inactive; PAFAH1B2 FP inh: inactive; ATG4B inh: inactive; pPAFAH inh: inactive; PAFAH2 inh: inactive; DAGLB inhibitor: inactive
